Bioassay records as filed in PubChem BioAssay.
DT40 TDP1 CPT: DT40-hTDP1 cell growth loss with CPT; Potency, µM (top dose mostly 46.2 µM), without a hit: at the top dose activity change, negative = growth inhibition, most hits filed as inhibitors; chicken DT40 Tdp1-/-;hTDP1 cells + 20 nM CPT, ATP luminescence, 48 h; 420,000 compounds, 12% hits; AID 686979; further: potency means the concentration at half of the fitted maximal effect; nearly all actives have a fitted effect of over 55% in size
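Chicken DT40 Tdp1-/- cells stably complemented with human TDP1 were seeded at 400 cells/well in medium containing 20 nM camptothecin, exposed to pin-transferred compounds, and grown at 37 °C for at least 48 hr. Viability was read as ATP luminescence.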
IL-1B inflam inh: inhibitors of inflammasome signaling (IL-1 beta secretion) | AID 743279 | activity change, % at 57.5 µM | 360,000 compounds, 4.7% hits | THP-1 LPS/ATP IL-1B secretion, AlphaLISA, 16 h; stronger effect = lower value; in the data active means activity change below about -50%; inconclusive means mostly about -30% to -49%
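Secreted IL-1B measured by AlphaLISA bead assay after 16 h compound exposure of THP-1 cells; compounds (final up to 57.5 uM) added 1 h before LPS (250 ng/mL) and ATP (1.25 mM) stimulation; lower signal means less secretion.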
Six1-Eya2 blk: blocks human Six1 binding to Eya2 | Q15475+O00167 | AlphaScreen GST-Six1/His-Eya2 binding, biochemical; stronger effect = lower value | 360,000 compounds, 0.56% hits | activity change, % (concentration not given with the values); in the data active means activity change below about -65%; inconclusive means mostly about -30% to -63%
Target sequence (O00167 whole entry, looked up): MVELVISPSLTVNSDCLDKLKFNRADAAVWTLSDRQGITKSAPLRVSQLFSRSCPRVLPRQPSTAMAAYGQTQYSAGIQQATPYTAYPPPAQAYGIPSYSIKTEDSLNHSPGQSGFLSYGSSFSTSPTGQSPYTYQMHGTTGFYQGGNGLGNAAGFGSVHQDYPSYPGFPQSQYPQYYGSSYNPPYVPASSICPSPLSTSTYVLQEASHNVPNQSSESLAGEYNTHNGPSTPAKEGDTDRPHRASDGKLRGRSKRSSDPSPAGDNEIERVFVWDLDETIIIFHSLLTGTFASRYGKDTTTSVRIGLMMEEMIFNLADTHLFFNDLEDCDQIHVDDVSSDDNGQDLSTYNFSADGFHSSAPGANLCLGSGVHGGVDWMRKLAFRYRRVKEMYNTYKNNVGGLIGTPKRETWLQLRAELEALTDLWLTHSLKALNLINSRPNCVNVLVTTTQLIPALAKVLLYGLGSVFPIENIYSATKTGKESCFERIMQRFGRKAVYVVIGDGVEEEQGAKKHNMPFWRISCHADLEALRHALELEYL
Target sequence (Q15475 whole entry, looked up): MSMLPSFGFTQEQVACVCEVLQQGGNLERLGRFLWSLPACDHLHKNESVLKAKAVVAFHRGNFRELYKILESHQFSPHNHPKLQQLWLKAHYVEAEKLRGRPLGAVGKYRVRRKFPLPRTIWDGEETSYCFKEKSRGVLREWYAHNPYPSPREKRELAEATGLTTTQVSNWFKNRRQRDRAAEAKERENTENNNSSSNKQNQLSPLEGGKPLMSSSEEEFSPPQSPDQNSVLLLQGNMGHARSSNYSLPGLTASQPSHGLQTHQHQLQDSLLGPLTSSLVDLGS
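Homogeneous AlphaScreen proximity assay pairing GST-Six1 with His-tagged Eya2 (added as 5X mix: 250 nM and 500 nM) in 50 mM Tris pH 8.0, 300 mM NaCl, 1 mM TCEP. Glutathione donor and nickel acceptor beads; 1 h, 37 °C, dark.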
TDP1 block: TDP1 (human) enzyme inhibition; Q9NUW8; 350,000 compounds, 0.28% hits; Potency, µM (titrated, usually from 130 µM), without a hit: at the highest dose activity change, negative = inhibition, hits mostly inhibitors; recombinant TDP1, AlphaScreen DNA substrate cleavage; further: potency means the concentration at half of the fitted maximal effect; nearly all actives have a fitted effect of over 40% in size
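Enzyme-compound mixtures sat 15 min at room temperature, followed by a 5 min reaction with 15 nM final substrate and 10 min with AlphaScreen beads. Recombinant human Tdp1 was used at 1 nM final.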
DT40 TDP1 no CPT: qHTS for Inhibitors of human tyrosyl-DNA phosphodiesterase 1 (TDP1): qHTS in cells in absence of CPT; DT40 Tdp1-/- hTDP1 cells, no CPT, ATP luminescence, 48 h; Potency, µM (doses to about 46.2 µM), for the others: top-dose activity change, negative = growth inhibition, most hits filed as inhibitors; 420,000 compounds, 15% hits; further: potency means the concentration at half of the fitted maximal effect; nearly all actives have a fitted effect of over 55% in size
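Chicken DT40 Tdp1-/- cells stably complemented with human TDP1 were seeded at 400 cells/well with DMSO in place of 20 nM camptothecin. After compound pinning, cells grew at least 48 hr at 37 °C; viability read by CellTiter-Glo luminescence.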
CtBP-E1A inh: inhibitors of CtBP/E1A interaction | AlphaScreen GST-E1A/His-CtBP binding, 1536-well; stronger effect = lower value | activity change, % (test concentration not listed) | 340,000 compounds, 0.49% hits; in the data active means activity change below about -65%; inconclusive means mostly about -30% to -63%
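GST-E1A and His-tagged CtBP (125 nM each as 5X stock) were preincubated with pin-transferred compound for 2 h at 37 °C in the dark, then glutathione donor and nickel acceptor beads were added for 1 h before AlphaScreen reading.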
The depositor's hits bear a star; u = inconclusive; x = no result given; [ ] = remark or other dose. Rows were chosen to be rich in hits. Some 18% of all compounds tested hit in one or more screens of this group. Unless noted, the call rests on the fitted dose curve; in most records, active means well fitted curve in the direction sought with a large enough effect; inconclusive means small, poorly fitted or top-dose-only effect, or another doubt; inactive means no such curve, though single readings can be large; an effect the other way counts as inactive or inconclusive. On the % scale 0 is the no-effect control and ±100 the full control effect.

SMILES | DT40 TDP1 CPT | IL-1B inflam inh | Six1-Eya2 blk | TDP1 block | DT40 TDP1 no CPT | CtBP-E1A inh
COc1ccc(-c2onc(C)c2C)cc1S(=O)(=O)NCC1CCN(Cc2cc(C)ccc2C)CC1 | u | x | x | 5% | 16µM* | x
O=C(c1ccc(Cl)c(S(=O)(=O)N2CCCC2)c1)N1CCN(c2ccccc2F)CC1 | u | -1 | -9 | 0% | 16µM* | -5
Cc1cc(CNC(=O)Cc2ccc(F)cc2)c2ccccc2n1 | 10% | 25 | 6 | 7% | -3% | -4
CC(=O)Nc1ccc(N2C(=O)CC(Sc3nc(C)cc(C)n3)C2=O)cc1 (configuration not stated) | 3% | 23 | 2 | x | 7% | -7
COc1ccc(-c2nc3ccccc3n2Cc2ccc(C)cc2)cc1 | 16µM* | -26 | -10 | 6% | u | -23
c1ccc2nc3c(ccc4ccccc43)cc2c1 | 0% | 7 | 112 | x | -14% | -3
Cc1cccc(N2CCN(C(=O)c3ccc(Cl)c(S(=O)(=O)N4CCc5ccccc5C4)c3)CC2)c1C | u | -10 | -8 | 2% | 15µM* | -11
COc1ccc(NS(=O)(=O)c2ccc(C(=O)N(C)Cc3ccc(C)o3)cc2)cc1 | 13µM* | -11 | -3 | 6% | 15µM* | -11
CCS(=O)(=O)c1ccc(O)c(NC(=O)/C=C/c2ccccc2)c1 | 0% | 14 | -1 | 0% | -9% | -6
Cc1ccc(-n2nc(C)c3c(C)c(CCC(=O)NC(C)c4ccccc4)c(C)nc32)cc1 (configuration not stated) | u | 0 | 1 | -2% | u | 4
O=Cc1sc(Nc2ccccc2)nc1Cl | -29% | -17 | 4 | -5% | u | -8
CC(=O)Nc1ccc2c(c1)OCO2 | 25% | 3 | 10 | 0% | -2% | 6
CCOC(=O)CS(=O)(=O)c1ccc(O)cc1 | -1% | -92* | 0 | -5% | -1% | 3
CCOC(=O)c1sc(NC(=O)CNCc2ccccn2)c(C(=O)OCC)c1C | u | 10 | u | 11% | 26µM* | -71*
CCCCOc1ccc(NC(=O)CSc2cccc3cccnc23)cc1 | u | 7 | u | 1% | u | -88*
COc1ccc(OC)c2[nH]c(=O)c(CCNS(=O)(=O)c3ccc(C)cc3)cc12 | 3% | -11 | 11 | 4% | -10% | 7
COc1cccc(C2CC3(CC(C)(C)NC(=S)N3)Oc3cc(O)ccc32)c1 (configuration not stated) | 12µM* | 0 | -14 | 3% | 9.2µM* | 3
CCn1c(N2CCN(C(=O)/C=C/c3ccccc3)CC2)nc2ccccc21 | -20% | -2 | -3 | 4% | u | -1
O=C1NC(=S)N/C1=C/C=C/c1ccccc1 | -1% | 2 | -1 | -5% | -17% | 3
CCOc1ccc(/C=C2\SC(N3CCCCC3)=NC2=O)cc1 | 6.5µM* | 11 | -2 | x | 2.9µM* | 4
Cc1cc2cc(CCNC(=O)c3ccc(C)c([N+](=O)[O-])c3)c(=O)[nH]c2cc1C | u | -4 | 7 | 4% | 13µM* | 11
CCOc1ccc(S(=O)(=O)N2CCCC(C(=O)NCc3ccccn3)C2)cc1Cl (configuration not stated) | u | -26 | -22 | x | 16µM* | -3
Cc1c(O)ccc(NC(=O)/C=C/c2ccccc2)c1C | 18µM* | 0 | -8 | 8% | 15µM* | -14
CCCn1c(COc2cccc(C)c2)nc2ccccc21 | u | x | x | 3% | 21µM* | x
COc1ccc(Br)c2c1-c1nc(NC(=O)c3cccc(C)c3)sc1C2 | u | x | x | 2% | 23µM* | x
SMILES | DT40 TDP1 CPT | IL-1B inflam inh | Six1-Eya2 blk | TDP1 block | DT40 TDP1 no CPT | CtBP-E1A inh
COC(C[C@@H]1O[C@@H]1C(=O)COCc1ccccc1)OC | 18µM* | 51 | -5 | 4% | u | -15
CC(=O)Nc1ccc(S(=O)(=O)c2ccnc3cc(Cl)ccc23)cc1 | 12µM* | -103* | -5 | x | 9.2µM* | -18
O=C(O)c1ccc(N=c2oc3cc(O)ccc3cc2C(=O)NCc2ccccc2)cc1 | 2% | -6 | 6 | 0% | -17% | x
Cc1ccc(NC(=S)NCCC2=CCCCC2)cc1 | u | 10 | 4 | 5% | 23µM* | 0
CCCCNC(=O)c1cc(C)nn1-c1ccccc1 | 1% | -7 | 0 | -1% | -17% | -5
CN(C(=S)Nc1ccc(Oc2ccccc2)cc1)c1ccc(O)cc1 | u | -73* | -5 | 5% | u | -21
CCCn1c(=O)c2ccccc2n2c(Sc3nnnn3-c3ccccc3)nnc12 | u | -8 | -9 | 6% | 23µM* | -2
CCOC(=O)CC(NC(=O)c1ccccc1F)c1ccc(C)cc1 (configuration not stated) | -3% | 12 | 0 | 1% | u | 11
CCOc1ccc(-n2c(C)nc3cc(C(=O)NCC4CCCO4)ccc32)cc1 (configuration not stated) | -1% | 14 | -5 | 3% | -14% | -1
CC(C)NC(=O)[C@H](CSCc1ccccc1)N1Cc2ccccc2C1=O | 7% | -5 | 16 | 3% | -5% | 8
COc1ccccc1CNC(=O)c1ccc(-c2nc(CS(=O)c3ccccc3)c(C)o2)cc1 (configuration not stated) | u | x | x | 11% | u | x
COc1cc(/C=N/NC(=O)c2ccc3c(c2)OCCO3)cc(Br)c1O | -29% | -24 | -6 | x | u | -6
COc1ccccc1C1CC(c2c(-c3ccccc3)c3cc(Cl)ccc3[nH]c2=O)=NN1S(C)(=O)=O (configuration not stated) | 26µM* | -11 | -1 | 0% | 29µM* | 4
O=C(COc1ccccc1)NCc1ccccc1 | 5% | 20 | 5 | -4% | -7% | 36
Cc1n[nH]c(=O)nc1N1CCc2ccccc2C1 | -3% | 3 | -2 | 6% | 18µM* | 18
